# CYP2C9 activ: human CYP2C9 activators, primary screen, biochemical, luminescence | recombinant CYP2C9, luciferin-H conversion; hits give high values; factor 1 = untreated enzyme, 0 = blocked | activation factor at 5 µM | 1.4% of 96,000 active | AID 1024, 2008;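 active = activation factor of 2 or more for CYP2C9 at a 5 µM dose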;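 also: 0 = sulfaphenazole-blocked wells and 1 = vehicle-only wells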
# Target sequence (P11712 whole entry, looked up): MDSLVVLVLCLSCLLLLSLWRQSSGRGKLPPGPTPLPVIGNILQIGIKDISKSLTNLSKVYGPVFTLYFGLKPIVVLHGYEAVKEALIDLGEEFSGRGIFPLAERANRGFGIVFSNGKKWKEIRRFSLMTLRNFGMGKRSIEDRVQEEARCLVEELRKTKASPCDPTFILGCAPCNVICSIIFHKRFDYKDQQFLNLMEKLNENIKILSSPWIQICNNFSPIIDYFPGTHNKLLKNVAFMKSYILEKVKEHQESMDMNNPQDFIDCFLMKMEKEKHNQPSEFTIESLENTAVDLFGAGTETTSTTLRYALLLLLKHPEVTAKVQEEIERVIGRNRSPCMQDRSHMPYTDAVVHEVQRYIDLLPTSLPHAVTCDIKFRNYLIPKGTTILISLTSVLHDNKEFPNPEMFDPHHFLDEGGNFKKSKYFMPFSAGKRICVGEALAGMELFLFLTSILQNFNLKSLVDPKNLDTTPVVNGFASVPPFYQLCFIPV
# PostGolgi ctrl: growth inhibition of yeast control strain, primary screen, counter-screen for post-Golgi transport modulator project | AID 738, 2007 | efflux-deficient yeast background strain, growth absorbance A615, 16 h | inhibition, % at 10 µM | 5% of 98,000 active
# CYP2C9 inh: blockers of cytochrome P450 2C9 activity – biochemical, luminescence, ADME assay, primary screen | P11712 | CYP2C9 Supersomes, luciferin-H conversion | inhibition, % at 5 µM | 20% of 96,000 active;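 active = blocking of liver enzyme CYP2C9 beyond about 50% at 5 µM, limit read from the data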
# CYP2C19 inhib: blockers of cytochrome P450 2C19 activity – biochemical, luminescence, ADME assay, primary screen; CYP2C19 Supersomes, luciferin-H EGE luminescence, 30 min; AID 778, 2007; 21% of 96,000 active; inhibition, % at 5 µM;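 active = CYP2C19 inhibition above a set limit at 5 µM in the primary screen, cut at about 50% in these data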;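 also: plate controls were negative control wells for no effect and 2.5 mM tranylcypromine positive control for full effect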
# PostGolgi yeast: phenotypic screen on post-Golgi transport, primary screen; post-Golgi transport phenotypic cell assay; AID 739, 2007; inhibition, % at 10 µM; 0.9% of 98,000 active;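 also: yeast cells grown in 1536-well plates; yeast grown about 18 h at 30C before absorbance read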
# CYP2C19 act: human CYP2C19 activators, primary screen, biochemical, luminescence; Cytochrome P450 2C19 (Homo sapiens), P33261; recombinant CYP2C19, luciferin-H EGE luminescence; hits give high values; 0 = fully inhibited enzyme, 1 = untreated enzyme; activation factor at 5 µM; 96,000 tested, under 10 active;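 active = activation factor of at least 2 at 5 µM in the primary screen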;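 also: 0 = wells with 2.5 mM tranylcypromine and 1 = vehicle-only wells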
# * = called active by the depositor; . = no result shown. Compounds with a hit are over-represented: about 32% of the library has one in this group of screens. Rule as the data show it, unless noted: active = inhibition above about 30%; inactive = the rest.
SMILES,CYP2C9 activ,PostGolgi ctrl,CYP2C9 inh,CYP2C19 inhib,PostGolgi yeast,CYP2C19 act
Cc1cc2cc(CN(CCCO)S(=O)(=O)c3cccc4nsnc34)c(=O)[nH]c2cc1C,0.1,6,93*,3,3,1
O=C1c2cccc3c(Cl)ccc(c23)C(=O)N1O,0.9,34*,7,4,4,1
COc1ccc(-n2nnc3c(=O)n(Cc4cccc(C)c4)cnc32)cc1,0.4,-5,56*,24,-7,0.8
COc1ccc(Cl)cc1NC(=O)N1CCN(C2CCCCC2)CC1,1.9,2,-93,83*,19,0.2
CC(=O)Nc1ccc(C(=O)n2cnc3cc(C)c(C)cc32)cc1,0.6,-8,45,38,-2,0.6
COc1ccccc1/C=C/C(=O)N1CCOCC1,1.4,35*,-37,9,-9,0.9
Cc1ccccc1Nc1cc(=O)oc2ccccc12,0.7,7,30,31,18,0.7
CCOc1ccc(C2CC(c3ccc(CC)cc3)Nc3nc(N)nn32)cc1 (stereo not drawn),0.6,11,40,0,-1,1
CCC(c1nnnn1Cc1ccco1)N(CCN1CCOCC1)Cc1cc2cc(C)ccc2[nH]c1=O (stereo not drawn),0.8,1,15,20,0,0.8
Cc1ccc(C(=O)Oc2cc(C)n(C)c(=O)c2)cc1,1,-2,-1,0,1,1
O=C(Nc1ccc2oc(-c3ccc4ccccc4c3)nc2c1)c1ccc2c(c1)OCCO2,0.9,4,7,1,10,1
CS(=O)(=O)N1N=C(c2ccccc2)CC1c1cccs1 (stereo not drawn),0.8,24,24,55*,-24,0.5
CCOC(=O)c1cnn(-c2ccccc2)c1NC(=O)c1cccs1,0.6,4,37,33,0,0.7
CCN(CC(=O)NC1CCS(=O)(=O)C1)C(=O)C(c1ccccc1)c1ccccc1 (stereo not drawn),0.9,12,7,5,-3,1
CO/N=C(\C)c1ncc(C(F)(F)F)cc1N1CCOCC1,1.3,0,-28,-23,7,1.2
CCCN(CC1CC1)S(=O)(=O)c1ccc(-n2cnnn2)c(OC)c1,0.9,7,8,100*,16,0
CC(C)=CCc1c(O)ccc(C(=O)Cc2ccccc2)c1O,0.5,34*,46,12,7,0.9
C=CCOC(=O)C1=C(C)N=C2SCCC(=O)N2C1c1ccc(OC(=O)c2ccco2)cc1 (stereo not drawn),0.7,1,30,34,-3,0.7
CCOc1ccc(-c2[nH]ncc2-c2ccc(OC)c(OC)c2)c(O)c1,0.2,12,84*,84*,-2,0.2
CC(C)(C)c1cccc(Oc2nn[nH]n2)c1,1.1,7,-8,72*,-3,0.3
Nn1c(SCc2nc3ccccc3[nH]2)nnc1-c1ccccc1,1.4,0,-36,14,0,0.9
CSCCC(NC=C1C(=O)OC(C)(C)OC1=O)C(=O)O (stereo not drawn),0.9,0,11,0,2,1
COCc1cc(C)nc(OCC(=O)N/N=C/c2ccc(-c3cc([N+](=O)[O-])ccc3C)o2)c1C#N,1,1,2,11,-2,0.9
CCOC(=O)CSC1=C(C#N)C(c2ccc(C)s2)CC(=O)N1 (stereo not drawn),0,16,96*,72*,0,0.3
O=C(Oc1ccc(Br)cc1C(=S)N1CCCC1)c1ccccc1Cl,0.6,15,35,57*,-5,0.4
SMILES,CYP2C9 activ,PostGolgi ctrl,CYP2C9 inh,CYP2C19 inhib,PostGolgi yeast,CYP2C19 act
Cc1c(C#N)c(SCC(N)=O)nc2c1CCCC2,1.1,-5,-13,21,16,0.8
CCc1ccc(CCC(=O)Nc2nnc(CC)s2)o1,1,4,4,15,6,0.8
Cn1cccc1/C=N/n1c(-c2ccc(Cl)cc2Cl)n[nH]c1=S,1,43*,-3,-1,4,1
CCS(=O)(=O)N1CCCC(C(=O)NCCN(C)Cc2ccccc2)C1 (stereo not drawn),1,4,0,-1,4,1
COc1nc(NCCc2ccc(OC)c(OC)c2)nc(NC(C)(C)CO)n1,.,4,.,.,5,.
CC(=O)Nn1c(C)nnc1-n1nc(C)cc1C,0.8,-5,24,11,0,0.9
Cn1ncc([N+](=O)[O-])c1C(=O)N1CCOCC1,1,-5,-1,5,-2,1
CC(C(=O)Nc1ccc2nccnc2c1)N1C(=O)C2C3C=CC(C3)C2C1=O (stereo not drawn),1,3,4,-10,-1,1.1
Cc1ccc(S(=O)(=O)N2CCOCC2)c(C)c1-n1cnnn1,3*,3,-198,-9,-2,1.1
CC1(C)CC(=O)C(C=NC(CCC(N)=O)C(=O)O)=C(O)C1 (stereo not drawn),1,-6,0,-10,3,1.1
Cc1ccc(N(C(C)C(=O)Nc2cc(Cl)ccc2Oc2ccccc2)S(C)(=O)=O)cc1 (stereo not drawn),0.2,27,77*,86*,-3,0.1
CN(C(=O)c1cnc(N2CCN(c3ncccn3)CC2)c2ccccc12)c1ccc(Cl)cc1,0.3,73*,70*,88*,-3,0.1
O=C(Nn1c(O)c(C=C2N=c3ccccc3=N2)sc1=S)c1cccc(Cl)c1,0.9,-3,15,2,4,1
CC1=NN(c2ccc(C)c(C)c2)C(=O)C1C(c1cccc(O)c1)C1C(=O)N(c2ccc(C)c(C)c2)N=C1C (stereo not drawn),0.4,-1,61*,24,0,0.8
CSCCC(NC(C)=O)C(=O)Oc1ccc2c3c(c(=O)oc2c1)CCCC3 (stereo not drawn),2.8*,17,-181,15,3,0.8
Cc1ccc2c(c1)C(C)(C)[C@]1(C)NC(=O)CCN21,0.8,5,21,25,2,0.8
Cc1ccc(Cl)cc1NC1=C/C(=N\S(=O)(=O)c2cccs2)c2ccccc2C1=O,0.1,66*,92*,66*,50*,0.3
COc1cccc2c1OC1(C)CC2/C(=C(\C)O)C(=O)N1 (stereo not drawn),1,-3,-2,-8,5,1.1
Cc1c([N+](=O)[O-])c(C(=O)N2CCCC2)nn1C,1.4,42*,-37,25,-3,0.7
Cc1cc(NC(=O)c2ccc(Cl)cc2)c(C(C)C)cc1O,1.8,-3,-78,51*,-3,0.5
CCC(=O)Nc1cc(-c2nn(CC(=O)N3CCCCC3)c(=O)c3ccccc23)ccc1N1CCOCC1,0.7,12,28,15,10,0.8
Cn1c(C(O)c2ccccc2F)nc(Cl)c1Cl (stereo not drawn),1,-6,-3,48,-10,0.5
